Source: PubChem (National Center for Advancing Translational Sciences (NCATS))
Hits are enriched below; roughly 17% of the tested compounds scored in any of these assays.
TDP1 cell CPT: qHTS for Inhibitors of human tyrosyl-DNA phosphodiesterase 1 (TDP1): qHTS in cells in presence of CPT; hit rate 12% among 420,000; chicken DT40 Tdp1-/-;hTDP1 cells + 20 nM CPT, ATP luminescence, 48 h; Potency, µM (highest dose often 46.2 µM), most hits filed as inhibitors; also: nearly all actives have a fitted effect of over 55% in size
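Cell growth measured by CellTiter-Glo luminescence after a minimum 48 h, 37 C compound exposure with 20 nM CPT in Tdp1-knockout DT40 cells stably expressing hTDP1, seeded 400/well; qHTS titration format.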
TGFb SMAD3 inh: qHTS for Inhibitors of TGF-b. HepG2 CAGA-GFP TGF-b/SMAD3 reporter, GFP fluorescence, 18 h; TGF-beta stimulated, 500 pg/mL final. Potency, µM (doses to about 46.1 µM), most hits filed as inhibitors. hit rate 1.2% among 410,000; also: nearly all actives have a fitted effect of over 65% in size
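HEPG2 CAGA-GFP reporter cells (1000/well, DMEM with 1% FBS) received compounds, then recombinant TGF-beta at 500 pg/mL final for 18 hours at 37 degrees C. Per-cell GFP summed per well was normalised to unstimulated and stimulated DMSO controls before curve fitting.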
S2 tox: Viability Counterscreen for Primary qHTS for Inhibitors of ATXN expression; S2 cells (HEK-293 line with an ATXN2-luciferase reporter) viability, CellTiter-Fluor protease fluorescence, 24 h; Potency, µM (series often up to 56.7 µM), most hits filed as cytotoxic; hit rate 0.49% among 400,000; also: nearly all actives have a fitted effect of over 40% in size
ATXN2 expr inh: Primary qHTS for Inhibitors of ATXN expression | HEK-293 ATXN2-luciferase reporter, luminescence, 24 h | Potency, µM (top dose mostly 57 µM), usual class: inhibitors | AID 1745845, 2022 | hit rate 0.72% among 360,000; also: nearly all actives have a fitted effect of over 55% in size
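qHTS (up to 57 uM final) was run with 24 h compound exposure of reporter cells at 37 °C. Each well was multiplexed: SteadyGlo luminescence measured ATXN2-luciferase expression after a fluorogenic Gly-Phe-AFC viability readout (25 uM final).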
HepG2 tox: qHTS for Inhibitors of TGF-b: Cytotox Counterscreen; HepG2 CAGA-GFP viability, ATP luminescence, 18 h; Potency, µM (top dose mostly 46.1 µM), hits mostly cytotoxic; hit rate 0.76% among 410,000; AID 588856, 2011
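CellTiter-Glo luminescence gave cytotoxicity after 18 hours at 37 degrees C. The cells were HepG2 CAGA-GFP in 1% FBS DMEM, stimulated with 500 pg/mL TGF-beta after compound addition. %Activity was normalised to no-cell wells (complete cell-killing) and DMSO (no toxicity), and curves were fitted and classified.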
TDP1 cell noCPT: qHTS for Inhibitors of human tyrosyl-DNA phosphodiesterase 1 (TDP1): qHTS in cells in absence of CPT. DT40 Tdp1-/- hTDP1 cells, no CPT, ATP luminescence, 48 h. Potency, µM (titrated, usually from 46.2 µM), hits mostly inhibitors. AID 686978, 2013. hit rate 15% among 420,000; also: nearly all actives have a fitted effect of over 55% in size
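Growth kinetics read by CellTiter-Glo luminescence after ≥48 hr at 37 °C. Cells: DT40 Tdp1-/- stably carrying human TDP1, 400 per well, compound exposure in the absence of CPT (DMSO vehicle).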
Numbers stand for hits; – = inactive; ? = inconclusive; · = not tested or not shown; [ ] = dose if it differs, or a comment. Calls follow the shape of the dose curve; as a rule, active = well fitted curve in the direction sought with a large enough effect; inconclusive = small, poorly fitted or top-dose-only effect, or another doubt; inactive = no such curve, though single readings can be large; an effect the other way counts as inactive or inconclusive.

SMILES | TDP1 cell CPT | TGFb SMAD3 inh | S2 tox | ATXN2 expr inh | HepG2 tox | TDP1 cell noCPT
COc1ccc(S(=O)(=O)NCCc2sc(-c3ccccc3)nc2C)cc1OC | · | – | – | – | – | ·
CCN(CC)CCNC(=O)c1cc2c(=O)n(C)c3ccccc3c2s1 | 18µM | – | – | – | – | 21µM
CN(Cc1cccs1)C(=O)C1CCN(S(=O)(=O)c2ccccc2)CC1 | ? | – | – | – | – | –
O=C(c1ccccc1)N1CCN(CCc2ccncc2)CC1 | – | – | · | · | – | –
CCN(CC)S(=O)(=O)c1ccc(N2CCOCC2)c(NC(=O)c2sccc2C)c1 | ? | ? | – | – | – | 18µM
CCOc1cccc2sc(N(Cc3cccnc3)C(=O)C3CCCCC3)nc12 | ? | ? | · | · | – | ?
CCN(CC)C(=O)/C(=C\c1ccc(Br)cc1)NC(=O)c1ccccc1OC | ? | – | – | – | – | 15µM
Cc1ccc(C(C(=O)NC2CCCC2)N(Cc2ccc(F)cc2)C(=O)c2snc(C(N)=O)c2N)o1 (centres undefined) | ? | – | ? | – | – | ?
COc1cc(-c2nc(S(=O)(=O)c3ccc(Cl)cc3)c(N3CCOCC3)o2)cc(OC)c1OC | ? | – | – | – | – | 16.4µM
NNC(=O)c1ccc(Cn2cc(Br)cn2)o1 | – | – | – | · | – | –
CN(C)CC/C=C1\c2ccc(F)cc2Sc2cc(F)c(Cl)cc21 | ? | ? | ? | · | 18µM | ?
COCCn1c(SCC(=O)Nc2ccccc2)nc2c(oc3ccccc32)c1=O | – | – | ? | · | – | ?
Cc1cccc(NC(=O)c2cnn(-c3ccccc3)c2-n2cccc2)c1C | 16.4µM | ? | – | – | – | ?
COc1ccc(NC(=O)CN(C)CC(=O)Nc2cccc(S(=O)(=O)N(C)c3ccccc3)c2)cc1 | ? | – | – | – | – | ?
O=C1O[C@H]2[C@H](O)[C@@H]1OC(O)[C@H]2O (some centres undefined) | – | · | – | · | · | –
Oc1c(C(Nc2nccs2)c2ccc(C(F)(F)F)cc2)ccc2cccnc12 (centres undefined) | ? | 22µM | – | 13µM | – | ?
O=C(Nc1cc2c(cc1C(=O)c1ccccc1Br)OCCO2)c1cccc(Cl)c1 | – | – | – | – | – | –
CCOc1ccccc1NC(=O)C(OC(=O)c1cc(C)oc1C)c1ccccc1 (centres undefined) | ? | – | – | – | – | 18.4µM
COc1ccc(C(=O)N/N=C\C(C)=C\c2ccccc2)cc1OC | ? | – | – | – | – | 16µM
Cc1ccc2nc(NCc3ccccc3Cl)c3nnnn3c2c1 | ? | – | – | – | – | 10.3µM
CCOc1ccccc1CNC(=O)CN1C(=O)c2cccnc2Oc2ccc(C)cc21 | ? | ? | · | · | – | ?
N#Cc1nc(COc2ccccc2)oc1NCCCn1ccnc1 | – | – | – | – | – | –
Cn1c(-c2ccccc2)c(CCO)c2ccccc21 | – | – | – | – | – | –
COC(=O)c1sc(N)c(C(=O)OC)c1CSc1nc2sc3c(c2c(=O)n1C)CCC3 | ? | – | ? | – | – | 26µM
COc1ccc2[nH]cc(CCNc3ncncc3-c3ccccc3CN(C)C)c2c1 | – | · | · | · | · | –
COc1ccc(OC)c(Nc2ncnc3ccc(Br)cc23)c1 | ? | ? | – | – | – | ?
COCCNC(=O)C(C)N1c2cccc3cccc(c23)S1(=O)=O (centres undefined) | – | – | – | – | – | –
